Source: PubChem BioAssay (several laboratories)
Mcl1-Noxa inh = disrupts binding of human Mcl-1 to Noxa peptide | hit rate 1.5% among 220,000 | Q07820 | inhibition, % at 21.7 µM | TR-FRET Mcl-1/Noxa peptide binding, 2 h | AID 1022;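 active = compounds that cut the protein-peptide binding signal by more than 50% relative to plate controls in a single-dose test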;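 also: His-tagged Mcl-1 with rhodamine Noxa BH3 peptide and terbium anti-His antibody; 0% = Mcl-1 plus Noxa peptide wells and 100% = peptide-only wells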
14-3-3 Bad inh = disrupts binding of bovine 14-3-3 zeta to phospho-Bad peptide; P63103; TR-FRET 14-3-3zeta/Dy647-pBad peptide displacement, 1 h; inhibition, % at 21.7 µM; hit rate 0.71% among 220,000; AID 781;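 active = inhibition above about 70%, limit read from the data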;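 also: 0% = full 14-3-3 plus peptide FRET controls and 100% = background without 14-3-3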
eIF4E-4G inh = eIF4E/eIF4G interaction inhibition in translation initiation. P63073+Q04637. TR-FRET eIF4E-eIF4GI(517-606) binding, 2 h. inhibition, % at 21.7 µM. hit rate 0.37% among 220,000;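 also: 0% = full FRET control wells and 100% = background wells lacking eIF4GI fragment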
p47phox inh = inhibitors of human p47phox binding | p47phox/p22phox peptide binding, fluorescence polarization, 2 h | AID 1274 | inhibition, % at 24.7 µM | hit rate 0.53% among 220,000 | P14598;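 also: 0% = p47phox with labelled peptide and 100% = labelled peptide alone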
Target sequence (P14598 whole entry, looked up): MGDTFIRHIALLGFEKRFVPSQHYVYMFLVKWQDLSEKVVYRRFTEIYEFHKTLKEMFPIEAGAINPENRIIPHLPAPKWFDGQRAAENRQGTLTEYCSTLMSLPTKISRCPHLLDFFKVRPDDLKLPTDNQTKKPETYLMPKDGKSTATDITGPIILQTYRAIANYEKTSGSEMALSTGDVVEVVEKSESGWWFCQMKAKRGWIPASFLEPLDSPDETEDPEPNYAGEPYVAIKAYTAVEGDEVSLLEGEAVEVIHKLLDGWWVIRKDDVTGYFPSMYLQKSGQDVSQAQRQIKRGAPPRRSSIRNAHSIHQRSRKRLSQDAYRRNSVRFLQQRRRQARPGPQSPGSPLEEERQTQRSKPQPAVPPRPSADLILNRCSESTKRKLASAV
Bim-Mcl-1 = disrupts Bim peptide binding to human Mcl-1; Q07820; Bead-based flow cytometry, Bim peptide-Mcl-1 binding; inhibition, % at 10 µM; hit rate 0.1% among 190,000; AID 1009; in the data active = inhibition above about 40%;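 also: 0% = no compound tracer wells and 100% = peptide blocker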
Mcl1-Bid inh = Mcl-1/Bid interaction inhibition. AID 1021. Q07820. hit rate 0.97% among 220,000. TR-FRET Mcl-1/Bid-Dy647 peptide binding, 1536-well. inhibition, % at 21.7 µM;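 active = compounds that cut the binding signal by more than half at the single screening dose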;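 also: His-tagged Mcl-1 with europium anti-His antibody binding Bid BH3 peptide; 0% = Mcl-1 plus peptide wells and 100% = peptide-only wells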
* = called active by the depositor; / = no result shown; [ ] = remark or other dose. In the library only some 3.4% were active in any assay of this set; here they are far more common.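 The calls were made as follows, unless noted: active = inhibition above about 30% (limit read from the data); inactive = the rest.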

SMILES | Mcl1-Noxa inh | 14-3-3 Bad inh | eIF4E-4G inh | p47phox inh | Bim-Mcl-1 | Mcl1-Bid inh
Brc1cccc(OCCOCCn2ccnc2)c1 | 15 | 69 | -3 | 1 | 0 | 72*
Oc1ccc(/C=N/NC(=S)Nc2cccnc2)c(O)c1O | 102* | 72* | 58* | -42 | / | -3
Cc1ccc2c(c1)c(C1=NC(=S)NC1=O)c(O)n2C | 55* | 7 | 13 | 15 | 0 | 26
COc1ccccc1CNC(=O)CSc1ccc(-c2cccc([N+](=O)[O-])c2)nn1 | 25 | 6 | 1 | 2 | 0 | -3
COc1cc(/C=N/NC(=O)Nc2ccccc2)ccc1OC(C)=O | -1 | -6 | 15 | -1 | -6 | -36
O=S(=O)([O-])CCC[n+]1c(SCCCS(=O)(=O)O)sc2ccc(Cl)cc21 | 17 | 92*[fluorescence artefact?] | 15 | -5 | -1 | -14
Cc1cc(OCC(=O)Nc2ccc(F)c(F)c2)nc(C(C)C)n1 | -6 | 0 | -16 | 165* | 3 | -9
Nc1c2c(nc3ccc(Br)cc13)N(c1ccccc1)CC2 | 25 | 31 | -6 | -19 | 3 | 9
CS(=O)(=O)NCc1ccc(C(=O)NCCOc2ccccc2)cc1 | 34 | 36 | 0 | -4 | 2 | 91*
CCOc1cc(C=C2C(=O)c3ccccc3C2=O)ccc1OCC(=O)Nc1ccc(C)cc1 | 43 | 29 | 2 | 29 | -2 | 86*
CC1(C)Cc2cccc(C(=O)NC3CCN(Cc4ccccc4)CC3)c2O1 | -8 | -6 | -6 | -15 | / | -5
CCOC(=O)C1=C(C)OC(N)=C(C#N)C1c1cc2ccccc2nc1N1CCCCC1 (stereo not given) | 17 | 41 | -9 | 81* | 0 | -5
CN(C)CCOc1ccccc1C(C)(C)C | 33 | 48 | 3 | -4 | -7 | 63*
COc1cc(OC)nc(Oc2ccccc2C(=O)Oc2cccc(C)c2)n1 | -7 | 24 | 6 | 3 | -7 | 53*
Oc1nc(Nc2cccc(Cl)c2)sc1/C=C1\C=Nc2ccccc21 | 36 | -4 | 4 | -117 | -2 | -20
Cc1nc(NC(=O)CC(C)C)sc1-c1csc(Nc2ccc(Cl)cc2)n1 | 44 | 19 | -6 | -52 | 64* | 4
N#CCC(=O)Nn1c(=S)[nH]c2ccccc2c1=O | 31 | -8 | 0 | -4 | 0 | -48
COc1ccccc1C1CC(c2ccccc2)Nc2ncnn21 (stereo not given) | 14 | 0 | -2 | 2 | -4 | 97*
Cn1ncc(S(=O)(=O)Cc2ccccc2)c(Cl)c1=O | 68* | 23 | 5 | -4 | / | -5
CCCCCC(=O)Nc1cccc(C2=NOC3(C2)C[C@@H](C(N)=O)N(C(=O)CC(c2ccccc2)c2ccccc2)C3)c1 (stereo not given in full) | 5 | -1 | -5 | -14 | / | 13
Cc1cc(C(=O)Cn2nc(C(=O)O)c3ccccc3c2=O)c(C)n1CCc1ccc(Cl)cc1 | 16 | -11 | 2 | -55 | -1 | -53
COc1ccc(/C=C/C(=O)c2ccc(OC)cc2OC)c(OC)c1 | 2 | 27 | -1 | -20 | -3 | 0
CCOC(=O)C1(CCCc2ccccc2)CCN(C(=O)C2=C(C)OCCO2)CC1 | -1 | -14 | 0 | -4 | -2 | -23
CCOC(=O)c1nc(C)sc1-c1ccnn1S(=O)(=O)c1ccc(C)cc1 | 0 | -1 | 7 | -6 | / | 69*
O=C(Nc1ccccc1[N+](=O)[O-])c1cc2ccccc2nc1Cl | 24 | 5 | -1 | -3 | / | -17
Cc1nc2nc(-c3ccc(Cl)cc3)cn2nc1C | 6 | 3 | 3 | -23 | -2 | -4
COc1ccc(C2CCN(Cc3cccnc3)CC2O)cc1 (stereo not given) | 11 | 0 | -7 | -18 | 0 | -22
COc1ccccc1C1NC=C([N+](=O)[O-])C=C1[N+](=O)[O-] (stereo not given) | 77* | 22 | -14 | -52 | -7 | -1
